# Measurements: PubChem BioAssay (EPA / NIEHS)
# Active and inactive are the calls of the source. The calls were made as follows: active = hit-call score of the fitted dose curve at least 0.9, where 1 is the maximum; inactive = score below 0.9.
# Read-out: solute carrier (SLC22A1), SLC22A1 (gene 6580)
# Assay: LTEA_HepaRG_SLC22A1: Life Technologies and Expression Analysis (LTEA) Assay for solute carrier (SLC22A1) using HepaRG (AID 2283524);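 as to AC50: differentiated human HepaRG liver cells in serum-free induction medium; TaqMan qRT-PCR normalized to ACTB GAPDH and POLR2A housekeeping genes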
# Details: mRNA level, 48 h; actives raise or lower the signal
# Method in brief: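 HepaRG (human liver line), 48 h dosing in serum-free induction medium; 8 conc., half-log down from 100 uM, 0.5% DMSO vehicle, duplicates. Endpoint: SLC22A1 mRNA, qRT-PCR, housekeeping-normalized; gain/loss fit vs DMSO.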
SMILES,AC50,outcome
Cc1[nH]cnc1C[C@H]1CCc2c(C)c3ccccc3n2C1=O,29 µM (active),
Cc1ccc(N)cc1O,,inactive
COc1ccc(/C=C/S(=O)(=O)NC(=O)c2ccc(C)cc2Cl)cc1,,inactive
Nc1ccc(Nc2ccccc2)cc1,,inactive
CNS(=O)(=O)c1cc(C(=O)N2CCC(CCN3C4CCC3CC(n3c(C)nc5ccccc53)C4)(c3cccc(F)c3)CC2)c(Cl)cc1F (centres undefined),18.8 µM (active),
O=P(OC(CCl)CCl)(OC(CCl)CCl)OC(CCl)CCl,75.2 µM (active),
CC(C)c1cccc(C(C)C)c1N1C(=O)c2ccc(O)cc2C1=O,91.4 µM (active),
Oc1ccc2c(c1)-c1ccccc1C2,,inactive
CCOCCO,,inactive
C=CCCCCCCCCC(=O)O,,inactive
O=C(O)c1cccc(Oc2ccccc2)c1,,inactive
CC(C)CC(C)(O)C#CC(C)(O)CC(C)C (centres undefined),,inactive
CC1(C)C(=O)N(Br)C(=O)N1Br,,inactive
C1=CCCC=CCCC=CCC1,,inactive
COc1cccc(-c2ccc(/C=C\CN3CCCCCC3)cc2Cl)c1,74.4 µM (active),
CC(=O)OCCC(C)C,,inactive
O=c1n(CC2CO2)c(=O)n(CC2CO2)c(=O)n1CC1CO1 (centres undefined),,inactive
Cc1ccc(O)cc1,,inactive
CCN(C(=O)c1cc(C)cc(OC[C@H](C)Nc2ccncc2)c1)C(C)C,33.8 µM (active),
COC(=O)c1c(Cl)c(Cl)c(C(=O)OC)c(Cl)c1Cl,,inactive
CC[C@H](C)C(=O)O[C@H]1C[C@@H](C)C=C2C=C[C@H](C)[C@H](CC[C@@H]3C[C@@H](O)CC(=O)O3)[C@H]21,,inactive
CC(C)=CCC/C(C)=C/CO,,inactive
CCOC(=O)c1ccc(C2CCC(NC[C@H](O)COc3ccc(O)c(NS(C)(=O)=O)c3)CC2)cc1 (some centres undefined),,inactive
CCOC(=O)COc1ccc2c(c1)CC(NCC(O)c1cccc(Cl)c1)CC2 (centres undefined),,inactive
CC/C(=C\C(=N/O)C(N)=O)C(C)[N+](=O)[O-] (centres undefined),,inactive
O=C(O)CCN(C1(C(=O)NO)CCCC1)S(=O)(=O)c1ccc(Oc2ccc(F)cc2)cc1,,inactive
O=C1CCC(N2C(=O)c3ccccc3C2=O)C(=O)N1 (centres undefined),,inactive
O=C(OC[C@H]1O[C@@H](OC(=O)c2cc(O)c(O)c(OC(=O)c3cc(O)c(O)c(O)c3)c2)[C@H](OC(=O)c2cc(O)c(O)c(OC(=O)c3cc(O)c(O)c(O)c3)c2)[C@@H](OC(=O)c2cc(O)c(O)c(OC(=O)c3cc(O)c(O)c(O)c3)c2)[C@@H]1OC(=O)c1cc(O)c(O)c(OC(=O)c2cc(O)c(O)c(O)c2)c1)c1cc(O)c(O)c(OC(=O)c2cc(O)c(O)c(O)c2)c1,15.2 µM (active),
CCc1cc(SCc2sc(-c3ccc(C(F)(F)F)cc3)nc2CN2CCN(c3ccc(OC)cc3)CC2)ccc1OCC(=O)O,8.47 µM (active),
